Consider two compounds from PubChem BioAssay (EPA / NIEHS).

Conditions in all cases: mRNA level, 48 h; actives raise or lower the signal
Read-out in assay [1]: Cyclin D2 (CCND2), CCND2 (gene 894)
Kind of assay: LTEA_HepaRG_CCND2: Life Technologies and Expression Analysis (LTEA) Assay for Cyclin D2 (CCND2) using HepaRG (AID 2283449).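 Further: CCND2 transcript measured by TaqMan qRT-PCR and normalised to three housekeeping genes.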 The method in brief: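 Chemicals in 0.5% DMSO, eight half-log concentrations from 100 uM top, were applied in duplicate for 48 h to human HepaRG cells in serum-free induction medium. CCND2 mRNA by TaqMan qRT-PCR, normalised to ACTB/GAPDH/POLR2A; bidirectional fit versus DMSO.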

Read-out in assay [2]: Cyclin Dependent Kinase Inhibitor 1A (CDKN1A), CDKN1A (gene 1026)
Description: LTEA_HepaRG_CDKN1A: Life Technologies and Expression Analysis (LTEA) Assay for Cyclin Dependent Kinase Inhibitor 1A (CDKN1A) using HepaRG (AID 2283450). The method in brief: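 Gain or loss of CDKN1A transcript is scored by bidirectional fitting against 0.5% DMSO vehicle. Human HepaRG cultures receive chemicals for 48 h across an 8-point series peaking at 100 uM; expression comes from qRT-PCR.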

Read-out in assay [3]: catalase (CAT), CAT (gene 847)
Kind of assay: LTEA_HepaRG_CAT: Life Technologies and Expression Analysis (LTEA) Assay for catalase (CAT) using HepaRG (AID 2283452). The method in brief: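 HepaRG cells in serum-free induction medium, 0.5% DMSO vehicle, exposed 48 h in duplicate over 8 half-log concentrations from 100 uM. CAT mRNA measured by qRT-PCR, normalized to ACTB, GAPDH, POLR2A; bidirectional fit versus DMSO.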

Read-out in assay [4]: flavin-containing dimethylaniline monooxygenases 3 (FMO3), FMO3 (gene 2328)
Kind of assay: LTEA_HepaRG_FMO3: Life Technologies and Expression Analysis (LTEA) Assay for flavin-containing dimethylaniline monooxygenases 3 (FMO3) using HepaRG (AID 2283453). The method in brief: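 Differentiated HepaRG cells in serum-free induction medium, exposed 48 h in duplicate to 8 half-log concentrations up to 100 uM in 0.5% DMSO. FMO3 mRNA by qRT-PCR, normalized to ACTB, GAPDH, POLR2A; bidirectional fit vs DMSO.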

Read-out in assay [5]: Cytochrome P450 (CYP1A1), CYP1A1 (gene 1543)
Kind of assay: LTEA_HepaRG_CYP1A1: Life Technologies and Expression Analysis (LTEA) Assay for Cytochrome P450 (CYP1A1) using HepaRG (AID 2283454). Put shortly:
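Using HepaRG cultures with 0.5% DMSO as vehicle, eight-concentration exposures (max 100 uM) lasted 48 h. Transcript levels were measured by TaqMan qRT-PCR and normalized to ACTB, GAPDH and POLR2A.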

Read-out in assay [6]: CFLAR gene, CFLAR (gene 8837)
Description: LTEA_HepaRG_CFLAR: Life Technologies and Expression Analysis (LTEA) Assay for CFLAR gene using HepaRG (AID 2283455). The method in brief: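 Differentiated HepaRG cells in serum-free induction medium were exposed 48 h in duplicate to eight half-log concentrations up to 100 uM in 0.5% DMSO; mRNA measured by TaqMan qRT-PCR, normalized to ACTB, GAPDH, POLR2A; bidirectional fitting versus DMSO.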

Read-out in assay [7]: Forkhead box O1 (FOXO1), FOXO1 (gene 2308)
Description: LTEA_HepaRG_FOXO1: Life Technologies and Expression Analysis (LTEA) Assay for Forkhead box O1 (FOXO1) using HepaRG (AID 2283456). Put shortly: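 Differentiated HepaRG cells, in serum-free induction medium with 0.5% DMSO, exposed 48 h in duplicate to 8-point half-log series from 100 uM. FOXO1 mRNA measured by TaqMan qRT-PCR, normalized to ACTB, GAPDH, POLR2A; bidirectional fit versus DMSO.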

Read-out in assay [8]: growth arrest and DNA damage 45 (GADD45A), GADD45A (gene 1647)
Kind of assay: LTEA_HepaRG_GADD45A: Life Technologies and Expression Analysis (LTEA) Assay for growth arrest and DNA damage 45 (GADD45A) using HepaRG (AID 2283458). Put shortly:
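Cells plated and cultured 48 h, switched to serum-free induction medium, then dosed for 48 h (100 uM top, half-log dilutions, 0.5% DMSO). RNA was isolated and transcript measured by Fluidigm qRT-PCR.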

Read-out in assay [9]: Forkhead box O3 (FOXO3), FOXO3 (gene 2309)
Kind of assay: LTEA_HepaRG_FOXO3: Life Technologies and Expression Analysis (LTEA) Assay for Forkhead box O3 (FOXO3) using HepaRG (AID 2283459). The method in brief:
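Differentiated human HepaRG cells, 48 h post-plating, exposed in duplicate for 48 h in serum-free induction medium; 8-point half-log series from 100 uM in 0.5% DMSO. FOXO3 mRNA by TaqMan qRT-PCR, normalized to ACTB/GAPDH/POLR2A; bidirectional fit versus DMSO.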

Read-out in assay [10]: ABC Transporter (ABCB1), ABCB1 (gene 5243)
Kind of assay: LTEA_HepaRG_ABCB1: Life Technologies and Expression Analysis (LTEA) Assay for ABC Transporter (ABCB1) using HepaRG (AID 2283460). The method in brief:
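HepaRG cells exposed in duplicate for 48 h in serum-free induction medium to eight half-log concentrations up to 100 uM in 0.5% DMSO. ABCB1 mRNA quantified by qRT-PCR, normalised to ACTB, GAPDH and POLR2A; fitted bidirectionally versus DMSO.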

Read-out in assay [11]: growth arrest and DNA damage 45 (GADD45B), GADD45B (gene 4616)
Kind of assay: LTEA_HepaRG_GADD45B: Life Technologies and Expression Analysis (LTEA) Assay for growth arrest and DNA damage 45 (GADD45B) using HepaRG (AID 2283461). Put shortly:
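Human HepaRG monolayers receive chemicals for 48 h at eight half-log concentrations, highest 100 uM, in 0.5% DMSO. Expression is measured by TaqMan qRT-PCR and normalized to ACTB, GAPDH and POLR2A.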

Read-out in assay [12]: ABC Transporter (ABCC3), ABCC3 (gene 8714)
Description: LTEA_HepaRG_ABCC3: Life Technologies and Expression Analysis (LTEA) Assay for ABC Transporter (ABCC3) using HepaRG (AID 2283462). The method in brief:
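Transcriptional change of ABCC3 in HepaRG after 48 h treatment, determined by qRT-PCR normalized to endogenous controls. Concentrations spanned eight half-log steps to 100 uM in 0.5% DMSO.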

Read-out in assay [13]: ABC Transporter (ABCB11), ABCB11 (gene 8647)
Kind of assay: LTEA_HepaRG_ABCB11: Life Technologies and Expression Analysis (LTEA) Assay for ABC Transporter (ABCB11) using HepaRG (AID 2283463). The method in brief:
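Differentiated human HepaRG cells in serum-free induction medium, dosed in duplicate for 48 h. Eight-point half-log series from 100 uM in 0.5% DMSO; ABCB11 mRNA by qRT-PCR, normalized to ACTB, GAPDH, POLR2A, fitted bidirectionally versus DMSO.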

Read-out in assay [14]: ABC Transporter (ABCC2), ABCC2 (gene 1244)
Kind of assay: LTEA_HepaRG_ABCC2: Life Technologies and Expression Analysis (LTEA) Assay for ABC Transporter (ABCC2) using HepaRG (AID 2283464). Put shortly: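 After plating and 48 h culture, HepaRG medium is replaced with serum-free induction medium and chemicals are added (8 concentrations, max 100 uM, 0.5% DMSO) for 48 h. Total RNA then undergoes qRT-PCR for ABCC2 with housekeeping normalization.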

Read-out in assay [15]: Broad substrate specificity ATP-binding cassette transporter ABCG2 (Homo sapiens) (UniProt Q9UNQ0)
Kind of assay: LTEA_HepaRG_ABCG2: Life Technologies and Expression Analysis (LTEA) Assay for ABC Transporter (ABCG2) using HepaRG (AID 2283465). The method in brief: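 Differentiated HepaRG cells were exposed for 48 h in serum-free induction medium to 8 half-log concentrations, top 100 uM, in 0.5% DMSO. ABCG2 mRNA was measured by qRT-PCR, normalized to ACTB, GAPDH and POLR2A, with bidirectional fitting versus DMSO.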

Read-out in assay [16]: Peroxisomal acyl-coenzyme A oxidase 1 (ACOX1) gene, ACOX1 (gene 51)
Description: LTEA_HepaRG_ACOX1: Life Technologies and Expression Analysis (LTEA) Assay for Peroxisomal acyl-coenzyme A oxidase 1 (ACOX1) gene using HepaRG (AID 2283467). The method in brief:
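HepaRG cells, plated 48 h then switched to serum-free induction medium, were exposed in duplicate for 48 h to 8-point half-log concentrations up to 100 uM in 0.5% DMSO. ACOX1 mRNA was measured by qRT-PCR, normalized to ACTB/GAPDH/POLR2A, and fitted bidirectionally versus DMSO.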

Read-out in assay [17]: Alkaline Phosphatase, Placental (ALPP) gene, ALPP (gene 250)
Description: LTEA_HepaRG_ALPP: Life Technologies and Expression Analysis (LTEA) Assay for Alkaline Phosphatase, Placental (ALPP) gene using HepaRG (AID 2283468). The method in brief: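 Using human liver HepaRG cells, chemicals are tested in duplicate over 48 h at half-log concentrations topping at 100 uM; phenobarbital 1 mM serves as induction control. ALPP mRNA change by qRT-PCR, bidirectional fit against vehicle.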

Read-out in assay [18]: ATP-citrate lyase (ACLY), ACLY (gene 47)
Description: LTEA_HepaRG_ACLY: Life Technologies and Expression Analysis (LTEA) Assay for ATP-citrate lyase (ACLY) using HepaRG (AID 2283466). The method in brief: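 Differentiated HepaRG cells exposed 48 h in serum-free induction medium to eight half-log concentrations up to 100 uM in 0.5% DMSO, duplicates. Transcript measured by Fluidigm TaqMan qRT-PCR, normalized to ACTB, GAPDH, POLR2A; bidirectional fit versus DMSO.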

Active and inactive are the calls of the source. How the source made its calls: active means hit-call score of the fitted dose curve at least 0.9, where 1 is the maximum; inactive means score below 0.9.

Sequence of Broad substrate specificity ATP-binding cassette transporter ABCG2 (Homo sapiens) (Q9UNQ0 whole entry, looked up): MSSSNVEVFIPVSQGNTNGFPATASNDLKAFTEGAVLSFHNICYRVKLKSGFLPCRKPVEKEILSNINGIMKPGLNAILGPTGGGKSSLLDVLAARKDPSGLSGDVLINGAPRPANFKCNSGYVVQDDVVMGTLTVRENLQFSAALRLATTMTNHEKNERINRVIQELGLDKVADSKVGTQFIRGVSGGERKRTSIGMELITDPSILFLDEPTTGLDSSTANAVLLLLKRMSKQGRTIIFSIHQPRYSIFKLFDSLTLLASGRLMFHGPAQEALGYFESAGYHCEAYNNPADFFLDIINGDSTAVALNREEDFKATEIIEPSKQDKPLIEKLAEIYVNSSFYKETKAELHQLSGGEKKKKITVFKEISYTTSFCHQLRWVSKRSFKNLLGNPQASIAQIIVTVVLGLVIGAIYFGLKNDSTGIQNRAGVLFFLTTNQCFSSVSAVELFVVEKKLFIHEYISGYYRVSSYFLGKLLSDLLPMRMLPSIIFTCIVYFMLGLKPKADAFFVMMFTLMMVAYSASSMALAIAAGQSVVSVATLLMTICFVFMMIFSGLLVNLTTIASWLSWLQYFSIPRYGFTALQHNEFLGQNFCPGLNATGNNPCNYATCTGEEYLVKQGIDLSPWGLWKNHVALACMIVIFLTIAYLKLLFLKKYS

For `Cc1oc(-c2ccccc2)nc1CCOc1ccc(C[C@H](Nc2ccccc2C(=O)c2ccccc2)C(=O)O)cc1`, the call in assay [1], in assay [2] and in [7] was inactive. Further, the AC50 in assay [3] is 29.4 µM (active); in [4], 26.4 µM (active); in assay [5], 11.4 µM (active); in assay [6], 30 µM (active); in assay [8] it was 12.4 µM (active); in assay [9] it was 64.6 µM (active). In addition, the AC50 in [10] was 26.5 µM (active); in assay [11], 58.4 µM (active); in assay [12], 32.5 µM (active); in assay [13] it was 23.6 µM (active); in assay [14] it was 28.9 µM (active); in assay [15], 27.7 µM (active). Moreover, the AC50 in assay [16] is 27.3 µM (active); in assay [17] it was 26.1 µM (active).

With `CCCCCCCCCCCCCCCS(=O)(=O)Oc1ccccc1`, the compound was classed as inactive in [1], in [2], in [3], in [4], in [6] and in assay [7]. For the same compound, the result in assay [8], in [9], in [11], in [12], in [13] and in [15] was inactive. The call in assay [18], in assay [16] and in assay [17] was inactive. The results for the AC50 in [5], in assay [10] and in assay [14] were 11.4 µM (active), 13.3 µM (active) and 11.2 µM (active), respectively.

Usually AC50 stands for the midpoint of the concentration-response curve, whichever way the signal moves.
